These results are taken from the supplement of paper PMC9135407.

Values joined by “and” are separate entries in the source; they are usually repeats but may differ in a detail not shown here. Identical values can stand only once. Counter-ions that a name gives are not always drawn. Screen size: about 5,800 compounds; about 620 (11%) showed activity. This excerpt belongs to a sample that is enriched for actives. Unmarked numbers belong to inactive results.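 Rule for the calls: active = score above a cut-off or among the top three wells of a plate; in these data no inactive exceeds 0.85.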

The assay deals with primary human hepatic stellate cells (donor 1). Nature of the assay: scaled lipid accumulation score (0 = DMSO-like, 1 = nortriptyline-like); higher = stronger HSC inactivation (lipid re-accumulation), active = hit call of the paper. As to conditions: 48 h.
[1] abbreviates: library stock concentration: 80 uM.
[2] abbreviates: library stock concentration: 400 uM.
[3] abbreviates: library stock concentration: 2 mM.
[4] abbreviates: library stock concentration: 3.33 mM.
The mark [5] stands for this setting: library stock concentration: 10 mM.
[6] abbreviates: library stock concentration: 1 mM.

Regarding `CNc1nc(-c2ccc3c(N)n[nH]c3c2)cc(N2C[C@@H](C(=O)NC3CCCCC3)CC[C@H]2C)n1`, the “scaled lipid accumulation score” value runs as follows: under setting [1], not above -0.016; under setting [2], not above -0.016; under setting [3], not above -0.016; under setting [4], not above 0; under setting [5], 0.741 and 0.773. For `CN(NC(=O)CC(=O)NN(C)C(=S)c1ccccc1)C(=S)c1ccccc1` [Elesclomol (STA-4783)], the “scaled lipid accumulation score” value runs as follows: under setting [4], not above 0; under setting [5], not above 0. `Cn1c(-c2ccc3c(c2)OCO3)cc(=O)c2ccccc21` [Graveoline]: the “scaled lipid accumulation score” value was not above 0. Turning to `O=c1cc(-c2ccccc2F)[nH]c2cc3c(cc12)OCO3` [CHM-1 hydrate], under setting [5], the “scaled lipid accumulation score” value is 0.875 (active).

Consider `O=C(NC(NC(=S)Nc1ccc(F)c([N+](=O)[O-])c1)C(Cl)(Cl)Cl)C(c1ccccc1)c1ccccc1` (centres undefined), for which the “scaled lipid accumulation score” value was not above 0 under setting [1]; 0.081 under setting [2]; 0.01 under setting [3]; not above -0.009 under setting [4]; 0.019 and 0.171 and 0.352 under setting [5]. Consider `O=C(NC1CCNCC1)c1n[nH]cc1NC(=O)c1c(Cl)cccc1Cl`, for which the “scaled lipid accumulation score” value is, setting by setting: under setting [1], 0.367; under setting [2], 0.117 and 0.282; under setting [3], 0.26 and 0.49; under setting [4], 0.109; under setting [5], 0.212 and 0.239 and 0.462. With `C[C@H](CCCO)[C@H]1CC[C@H]2[C@@H]3[C@H](O)C[C@H]4C[C@H](O)CC[C@]4(C)[C@H]3C[C@H](O)[C@]12C` [Petromyzonol], the “scaled lipid accumulation score” value under setting [6] was 0.043. Regarding `Cn1cc(-c2ccc(F)c(C(F)(F)F)c2)nc1C1CCN(c2ncnc3[nH]ncc23)CC1`, the “scaled lipid accumulation score” value was 0.021 under setting [1], 0.015 under setting [2], 0.054 under setting [3] and 0.371 under setting [5]. In the case of `CCc1ccc2c(O)c3c(cc2c1C(=O)OC)C(=O)c1c(O)ccc(O)c1C3=O` [Bisanhydrorutilantinone], the “scaled lipid accumulation score” value under setting [5] is 0.11. In the case of `CCCCC[C@@H](O)/C=C/[C@@H]1[C@@H](C/C=C\CCCC(=O)O)[C@@H](O)C[C@H]1O` [15(R)-Prostaglandin F2.alpha.], under setting [6], the “scaled lipid accumulation score” value was not above 0. In the case of `C=C1CC2(O)OC3(CC2C(C)C)C(C)CCC13` (centres undefined) [Curcumol], the “scaled lipid accumulation score” value is, setting by setting: under setting [4], not above 0; under setting [5], not above 0. Consider `CCn1c2ccccc2c2cc(Nc3ccnc(NCCCN4CCOCC4)n3)ccc21`, for which the “scaled lipid accumulation score” value was 0.673 under setting [4] and 0.087 under setting [5]. With `CCn1c(=O)[nH]c2ccccc21`, the “scaled lipid accumulation score” value under setting [5] was not above -0.006.

On to `CCn1c2ccccc2c2cc(CNC)ccc21.Cl`, for which the “scaled lipid accumulation score” value under setting [5] was 0.872 (active). Regarding `CCCCCCCC/C=C\CCCCCCCC(=O)NCCS(=O)(=O)O` [N-Oleoyl Taurine], under setting [6], the “scaled lipid accumulation score” value was 0.011. Turning to `C[C@@H](Oc1cc(-c2cnn(C3CCNCC3)c2)cnc1N)c1c(Cl)ccc(F)c1Cl` [listing 1 of 2 here], the “scaled lipid accumulation score” value under setting [1] is not above 0, the “scaled lipid accumulation score” value under setting [2] was 0.145, the “scaled lipid accumulation score” value under setting [3] was 0.477 and the “scaled lipid accumulation score” value under setting [5] was 0.242. With `C[C@@H](Oc1cc(-c2cnn(C3CCNCC3)c2)cnc1N)c1c(Cl)ccc(F)c1Cl` [listing 2 of 2 here], the “scaled lipid accumulation score” value is, setting by setting: under setting [4], 0.909 (active); under setting [5], 0.863 (active). On the same counts, the results for `CC(Oc1cc(-c2cnn(C3CCNCC3)c2)cnc1N)c1c(Cl)ccc(F)c1Cl` [(S)-crizotinib] are 0.504 and 0.396. Turning to `CCCCCCCCCCCCCCCCOC[C@H](COP(=O)([O-])OCC[N+]1(C)CCCC1)OC(C)=O` [Pyrrolidino PAF C-16], the “scaled lipid accumulation score” value under setting [6] is not above 0.

Consider `C[N+]1(C)CCCC1C(=O)O` (centres undefined) [Stachydrine hydrochloride], for which the “scaled lipid accumulation score” value is 0.046. As for `O=C(/C=C\n1cnc(-c2cc(C(F)(F)F)cc(C(F)(F)F)c2)n1)N1CC(F)(F)C1`, the “scaled lipid accumulation score” value by setting is: under setting [4], not above -0.009; under setting [5], 0.294. For `CCCCC[C@](C)(O)/C=C/[C@@H]1[C@@H](C/C=C\CCCC(=O)OC)[C@@H](O)C[C@H]1O` [15(S)-15-methyl Prostaglandin F2.alpha. methyl ester], under setting [6], the “scaled lipid accumulation score” value is not above 0. As to `CC(Cc1ccccc1)(NC(=O)CN)c1ccccc1` (racemic), under setting [5], the “scaled lipid accumulation score” value was 0.922 (active). Still for that read-out and setting: as for `CC(Cc1ccccc1)(NC(=O)CN)c1ccccc1` (centres undefined) [Remacemide hydrochloride], the figure is 0.479. With `CC(N)(Cc1ccc(O)cc1)C(=O)O` (racemic) [DL-alpha-Methyl-p-tyrosine], the “scaled lipid accumulation score” value under setting [5] is 0.213. Still for that read-out and setting: in the case of `COc1ccc(-c2cc(=O)c3c(O)c(OC)c(OC)cc3o2)cc1O` [Eupatorin] it was 0.725. For `CC(C)Cn1c(=O)n(C)c(=O)c2nc[nH]c21` [Isobutylmethylxanthine], the “scaled lipid accumulation score” value (library stock concentration: 9 mM) was not above 0. Take `O=C[C@H](O)[C@@H](O)[C@H](O)CO` [Xylose]: the “scaled lipid accumulation score” value reads like this: under setting [4], not above 0; under setting [5], 0.028. On to `CN1CCN(C2=Nc3ccccc3Oc3ccc(Cl)cc32)CC1`, for which the “scaled lipid accumulation score” value under setting [5] is 0.608.

With `CN1CCN(C2=Nc3ccccc3Oc3ccc(Cl)cc32)CC1` [Loxapine succinate], the “scaled lipid accumulation score” value is 0.3. For the same compound, the “scaled lipid accumulation score” value (library stock concentration: 4.5 mM) is 0.253. For the same compound, under setting [5], the “scaled lipid accumulation score” value was 0.708 and 0.486. For the compound `CN1CCN(C2=Nc3ccccc3Oc3ccc(Cl)cc32)CC1` [Loxapine Succinate], the “scaled lipid accumulation score” value reads like this: under setting [4], not above 0; under setting [5], 0.493. For `CN1CCN(C2=Cc3ccccc3Oc3ccc(Cl)cc32)CC1.O=C(O)/C=C/C(=O)O`, the “scaled lipid accumulation score” value under setting [5] is 1.01 (active). `CN1CC2c3ccccc3Oc3ccc(Cl)cc3C2C1` (centres undefined) [Asenapine]: the “scaled lipid accumulation score” value under setting [4] is 0.156 and the “scaled lipid accumulation score” value under setting [5] is 0.752.

Consider `CN1CC2c3ccccc3Oc3ccc(Cl)cc3C2C1` (centres undefined) [Asenapine maleate], for which the “scaled lipid accumulation score” value under setting [5] was 0.772. In the case of `CNc1nc(Nc2cnn(C3CCN(C4COC4)CC3F)c2Cl)ncc1C(F)(F)F` (centres undefined), the “scaled lipid accumulation score” value runs as follows: under setting [4], not above -0.009; under setting [5], not above 0. `CCCCC(C)(O)CC=CC1C(O)CC(=O)C1CCCCCCC(=O)OC` (centres undefined) [8-iso Misoprostol]: the “scaled lipid accumulation score” value under setting [6] was not above 0. For the compound `CN1CCN(c2nc3cc(C(F)(F)F)ccc3n3cccc23)CC1.O=C(O)/C=C\C(=O)O` [listing 1 of 2 here], under setting [5], the “scaled lipid accumulation score” value is 0.974 (active).

Turning to `CN1CCN(c2nc3cc(C(F)(F)F)ccc3n3cccc23)CC1.O=C(O)/C=C\C(=O)O` [listing 2 of 2 here], the “scaled lipid accumulation score” value under setting [5] is 1.15 (active). Turning to `CCc1cncnc1N1CCN(Cc2nc3ccc(C(F)(F)F)cc3[nH]2)CC1`, the “scaled lipid accumulation score” value is, setting by setting: under setting [1], not above 0; under setting [2], not above 0; under setting [3], not above 0; under setting [4], not above 0; under setting [5], 0.077 and 0.419 and ≤ 0.

With `CCCCC/C=C\C[C@@H](O)/C=C/c1cccc(C[C@@H](O)CCCCO)n1`, the “scaled lipid accumulation score” value (library stock concentration: 100 uM) was not above -0.021. For the compound `CCNC(=O)CCC/C=C\C[C@@H]1[C@@H](CC[C@@H](O)CCc2ccccc2)[C@H](O)C[C@@H]1O` [Latanoprost ethyl amide], the “scaled lipid accumulation score” value under setting [6] is not above 0. As for `O=C1NCCc2[nH]c(-c3ccnc(-c4cnc5ccccc5c4)c3)cc21` [MK-2 Inhibitor III], the “scaled lipid accumulation score” value under setting [4] was not above 0. As for `C=C[C@H]1CN2CC[C@H]1C[C@H]2[C@H](O)c1ccnc2ccc(OC)cc12` [Quinine HCl Dihydrate], the “scaled lipid accumulation score” value is 0.077 under setting [4] and 0.31 under setting [5]. Consider `C=C[C@H]1CN2CC[C@H]1C[C@H]2[C@H](O)c1ccnc2ccc(OC)cc12` [Quinine sulfate], for which the “scaled lipid accumulation score” value reads like this: (library stock concentration: 4.7 mM) 0.308; under setting [5], ≤ 0 and 0.364. On to `C=C[C@H]1CN2CC[C@H]1C[C@H]2[C@H](O)c1ccnc2ccc(OC)cc12` [Quinine], for which, where the note is “library stock concentration: 6.2 mM”, the “scaled lipid accumulation score” value was 0.205. For `CC(C)[C@H](N)C(=O)OCC(CO)OCn1cnc2c(=O)nc(N)[nH]c21` (some centres undefined), the “scaled lipid accumulation score” value under setting [5] is 0.228. Consider `CCCCCCC[C@H](O)/C=C/[C@H]1[C@H](O)CC(=O)[C@@H]1C/C=C\CCCC(=O)O` [20-ethyl Prostaglandin E2], for which the “scaled lipid accumulation score” value under setting [6] is not above 0. Same read-out and setting: as for `CC(CCCO)C1CCC2C3C(O)CC4CC(=O)CCC4(C)C3CC(O)C12C` (centres undefined) [3-keto Petromyzonol], the figure is not above 0. In the case of `CN(C)CCOc1ccc(C(=C(CCCl)c2ccccc2)c2ccccc2)cc1.O=C(O)CC(O)(CC(=O)O)C(=O)O` [Toremifene Citrate], under setting [5], the “scaled lipid accumulation score” value is 1.23 (active).

Take `CN(C)CCOc1ccc(/C(=C(/CCCl)c2ccccc2)c2ccccc2)cc1` [Toremifene]: under “library stock concentration: 4.9 mM”, the “scaled lipid accumulation score” value is 0.264.

On to `CC/C(=C(\c1ccccc1)c1ccc(OCCN(C)C)cc1)c1ccccc1` [Tamoxifen Citrate], for which the “scaled lipid accumulation score” value is, setting by setting: under setting [4], 0.368; under setting [5], 0.579.

Regarding `CC/C(=C(\c1ccccc1)c1ccc(OCCN(C)C)cc1)c1ccccc1` [Tamoxifen], the “scaled lipid accumulation score” value reads like this: under setting [5], 0.674 and 0.394; (library stock concentration: 13.5 mM) 0.777. Take `OCCOc1ccc(/C(=C(/CCCl)c2ccccc2)c2ccccc2)cc1` [Ospemifene]: the “scaled lipid accumulation score” value is 0.069 under setting [4] and 0.171 under setting [5].

Turning to `CN(C)CCOc1ccc(/C(=C(/CCCl)c2ccccc2)c2ccccc2)cc1`, the “scaled lipid accumulation score” value under setting [5] is not above 0.

On to `CC/C(=C(\c1ccccc1)c1ccc(OCCN(C)C)cc1)c1ccccc1` [Tamoxifen citrate], for which the “scaled lipid accumulation score” value was 0.372. Besides, for the setting “library stock concentration: 3.5 mM”, the “scaled lipid accumulation score” value is 0.611. Also, the “scaled lipid accumulation score” value (library stock concentration: 5.4 mM) was 0.421. Also, under setting [5], the “scaled lipid accumulation score” value is 0.253 and 0.681 and 0.432. Regarding `CN(C)CCOC(=O)COc1ccc(Cl)cc1` [Meclofenoxate hydrochloride], the “scaled lipid accumulation score” value is not above 0. Further, the “scaled lipid accumulation score” value under setting [5] is not above -0.027.

In the case of `CN(C)CCOc1ccc(/C(=C(/CCCl)c2ccccc2)c2ccccc2)cc1.O=C(O)CC(O)(CC(=O)O)C(=O)O`, the “scaled lipid accumulation score” value under setting [5] is 0.946 (active). With `CN(C)CCOc1ccc(/C(=C(/CCCl)c2ccccc2)c2ccccc2)cc1` [Toremifene Citrate], the “scaled lipid accumulation score” value under setting [4] was 0.112. Regarding `CN(C)CCOC(=O)COc1ccc(Cl)cc1` [Centrophenoxine hydrochloride], the “scaled lipid accumulation score” value under setting [5] is 0.032. Consider `CN(C)CCOC(=O)COc1ccc(Cl)cc1` [Meclofenoxate (Centrophenoxine) HCl], for which the “scaled lipid accumulation score” value runs as follows: under setting [4], not above 0; under setting [5], 0.043.
